Measurements as given in PubChem BioAssay.
Calls of active or inactive are those of the source.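 The calls were made as follows: active = z-score of at least 1.8 in each of two replicates, scored against plate mean and spread of sample wells; inactive = the rest.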

Test: galactose survival enhancers in mitochondrial complex I cybrids – cell-based, galactose medium, ATP luminescence, primary screen (AID 1645843);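 also: positive z means more ATP and so rescue of galactose-driven cybrid death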
Details: complex I mutant cybrid cells, 72 h, stronger effect = higher value

Row | SMILES | z-score
1 | CCn1c(C)nc2cc(OC3(C(=O)O)CCCCC3)ccc21 | -0.565 (inactive)
2 | OCCCCCNc1nccc(-c2cnn(-c3ccccc3F)c2)n1 | -0.905 (inactive)
3 | Cn1cc(-c2ccccc2OC2(C(=O)O)CCSCC2)cn1 | 1.44 (inactive)
4 | C=C1C(C)(C)[C@H]2CC[C@]1(C(=O)N1CCC(n3cc(CC(C)C)nn3)CC1)C2 | -0.52 (inactive)
5 | Cc1ccc(-c2nn(CC(=O)Nc3cnn(C)n3)c3ccccc23)c(F)c1 | -0.4 (inactive)
6 | OC1(c2ccccc2)CCN(Cc2ccc(F)cc2Cl)C1 (stereo not given) | -0.93 (inactive)
7 | COc1cccc(C(=O)N2CCC(n3cc(-c4ccccn4)nn3)CC2)c1 | 0.785 (inactive)
8 | Cc1nc(C(C)Nc2ncnc3sccc23)cs1 (stereo not given) | 0.845 (inactive)
9 | CC1(C)CCN(C(=O)c2cc(-c3cnc(C4CC4)nc3)nc3ccc(F)cc23)C1 | -0.54 (inactive)
10 | c1ccc(Cc2noc(-c3cccc4nccnc34)n2)cc1 | 2.6 (active)
11 | O=C(CC1CCCCCC1)N1CCC(Cn2cc(CO)nn2)CC1 | -0.5 (inactive)
12 | Cc1cc(CN[C@@H](C)C(N)=O)c(C)s1 | 0.04 (inactive)
13 | CCCC(NC(=O)c1cc(C)oc1C)c1ccccc1 (stereo not given) | -0.63 (inactive)
14 | O=C(Nc1ccncc1)c1ccc2c(c1)OCCO2 | 0.445 (inactive)
15 | Cc1cc(NC(=O)CCC2CC2)n(C(C)C)n1 | -0.44 (inactive)
16 | Cc1cc(CC(=O)Nc2cc(C)nn2C2CCCCC2)on1 | 0.225 (inactive)
17 | CCN1CCCC(C(=O)N2CCC(n3cc(C(C)(C)C)nn3)CC2)C1 (stereo not given) | 0.15 (inactive)
18 | O=C1NCCN(C(=O)c2ccc(F)c(F)c2)C1Cc1ccccc1 (stereo not given) | -0.495 (inactive)
19 | Cc1ccc2c(C(=O)N3CCCC3c3nc(C)no3)cc(-c3cnn(C)c3)nc2c1 (stereo not given) | -0.585 (inactive)
20 | OCCCCCNc1nccc(-c2cnn(-c3ccc(F)cc3)c2)n1 | -0.895 (inactive)

Row | SMILES | z-score
21 | CC(C)Cc1cn(C2CCN(C3Cc4ccccc4C3)CC2)nn1 | -0.99 (inactive)
22 | CCn1ncc2[nH]c(-c3cc(F)ccc3-n3cccn3)nc21 | -0.185 (inactive)
23 | C=C1C(C)(C)[C@H]2CC[C@]1(C(=O)N1CCC(n3cc(CCCC)nn3)CC1)C2 | 2.16 (inactive)
24 | COc1ccc(-c2ccc3cc(Cl)ccc3n2)c(OC)c1 | 1.15 (inactive)
25 | CCc1ncc(C(=O)N2CCCC(Cn3cc(-c4ccccc4)nn3)C2)cn1 (stereo not given) | 0.19 (inactive)
26 | Cn1nc(NC(=O)Cn2ccc(-c3ccsc3)n2)c2ccccc21 | 0.985 (inactive)
27 | Cn1ncc(NC(=O)Cn2ccc(-c3ccccc3C(F)(F)F)n2)n1 | 1.12 (inactive)
28 | Cc1cccc2c(C(=O)N(C)C(C)C)cc(-c3cnn(C(C)(C)C)c3)nc12 | 1.41 (inactive)
29 | O=C(Cn1cc(-c2cncnc2)cn1)Nc1ccnn1Cc1ccco1 | 1.12 (inactive)
30 | COc1ccccc1-c1noc(Cn2ncc3ccccc32)n1 | 1.12 (inactive)
31 | Cc1ccccc1C1CCCN(C(=O)c2cc(C(C)C)no2)C1 (stereo not given) | 2.95 (active)
32 | Cc1ccc2c(=O)n(C3CC(C)(C)NC(C)(C)C3)cnc2c1C | -0.535 (inactive)
33 | CC(=O)N[C@@H](CC(C)C)C(=O)N1CCC(n2cc(C(C)(C)N)nn2)CC1 | -0.505 (inactive)
34 | COc1cc(N2CCN(Cc3ccc(F)cc3)C(=O)C2)ncn1 | -0.36 (inactive)
35 | CC(C)Cc1cn(C2CCN(C(=O)C3CCCCCC3)CC2)nn1 | -0.435 (inactive)
36 | O=C1NCCN(C(=O)c2ccccc2)C1Cc1ccccc1 (stereo not given) | -0.54 (inactive)
37 | O=C1NCCN(C(=O)c2ccc(Cl)cc2)C1Cc1ccccc1 (stereo not given) | 0.59 (inactive)
38 | Cc1nn(C)c(C)c1-c1ccnc(N2CCC(c3ccccc3Cl)C2)n1 (stereo not given) | -1.27 (inactive)
39 | CC(=O)NCCC1CCN(C(=O)C(C)Oc2cc(C)c(Cl)c(C)c2)CC1 (stereo not given) | -0.5 (inactive)
40 | CC(C)Oc1cccc(C(=O)N2CCC(n3cc(C(C)(C)O)nn3)CC2)c1 | -0.52 (inactive)
